Assay [1] in a line: NCI Yeast Anticancer Drug Screen. Data for the rad50 strain (AID 155).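 Further: 0% = growth of vehicle-only cultures of the same strain.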 Particulars: S. cerevisiae rad50 strain growth inhibition, stronger effect = higher value. Summed up: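 Inhibition values express reduced yeast growth in compound-treated cultures relative to vehicle-treated controls.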
A short description of assay [2]: NCI Yeast Anticancer Drug Screen. Data for the mec2-1 strain (AID 157). Particulars: S. cerevisiae mec2-1 strain, stronger effect = higher value. Summed up:
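mec2-1 yeast strain, carrying an alteration in DNA damage repair or cell cycle control, was exposed to compounds; growth inhibition was measured relative to vehicle-treated controls.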

Assay [3] can be described thus: NCI Yeast Anticancer Drug Screen. Data for the sgs1 mgt1 strain (AID 161).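 Further: 0% = growth of cultures given vehicle only.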 The settings on record: S. cerevisiae sgs1 mgt1 strain, stronger effect = higher value. The essentials:
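This yeast growth screen uses a strain with defined DNA-repair lesions; compound-treated growth is compared with vehicle-treated growth.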

Assay [4] can be described thus: NCI Yeast Anticancer Drug Screen. Data for the cln2 rad14 strain (AID 165).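 Further: 0% = growth equal to vehicle treated cultures.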 Particulars: S. cerevisiae cln2 rad14 strain, stronger effect = higher value. Summed up: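 Yeast carrying cln2 and rad14 alterations (cell cycle control and DNA damage repair) were exposed to compounds. Growth inhibition was measured against vehicle-treated controls.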
A short description of assay [5]: NCI Yeast Anticancer Drug Screen. Data for the bub3 strain (AID 167). Particulars: S. cerevisiae bub3 mutant strain, stronger effect = higher value. The essentials:
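Steps: expose the mutant yeast strain to compound; grow alongside vehicle-treated cultures; measure growth; express inhibition against the vehicle cultures.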

Assay [6] can be described thus: NCI Yeast Anticancer Drug Screen. Data for the mlh1 rad18 strain (AID 175). Particulars: S. cerevisiae mlh1 rad18 strain growth inhibition, stronger effect = higher value. Summed up:
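Growth inhibition of the yeast strain was measured after compound exposure and expressed relative to vehicle-treated controls. The strain carries defined defects in DNA damage repair.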

Where [7] appears, read: at 5.0 µM (retest, dose inferred, filed as 0.5).
[8] abbreviates: at 50.0 µM (retest, dose inferred, filed as 5.0).

The panel holds about 79,000 compounds, 15% with a hit somewhere; the sample as a whole holds those more often. A number with no mark means an inactive call. Active and inactive are the calls of the source. No stated cut-off is given here; in the data, active means growth inhibition above about 70%; inactive means the rest.

In the case of `CCOP(=O)(OCC)/C(C#N)=C/c1ccc(C(F)(F)F)cc1`, the growth inhibition is 20% in assay [1] (setting [7]); 90% (active) in assay [1] (setting [8]); 89.5% (active) in assay [1] (at 50.0 µM); -16% in assay [2] (setting [7]); 94% (active) in assay [2] (setting [8]); 91.7% (active) in assay [2] (at 50.0 µM). Besides, the growth inhibition was 4% in assay [3] (setting [7]); 93% (active) in assay [3] (setting [8]); 90.9% (active) in assay [3] (at 50.0 µM); 12% in assay [4] (setting [7]); 95% (active) in assay [4] (setting [8]); 89.4% (active) in assay [4] (at 50.0 µM). Also, the growth inhibition in assay [5] (setting [7]) was 28%; in assay [5] (setting [8]) it was 97% (active); in assay [5] (at 50.0 µM), 89.4% (active); in assay [6] (setting [7]) it was 3%; in assay [6] (setting [8]) it was 90% (active); in assay [6] (at 50.0 µM) it was 86.8% (active).
On to `CCn1c2nc(=O)n(C)c(=O)c-2[n+]([O-])c2cc(C)ccc21`, for which the growth inhibition in assay [1] (setting [7]) was 16%; in assay [1] (setting [8]) it was 70% (active); in assay [1] (at 50.0 µM) it was 70.5% (active); in assay [2] (setting [7]) it was 8%; in assay [2] (setting [8]), 33%; in assay [2] (at 50.0 µM), 26.4%. Moreover, the growth inhibition in assay [3] (setting [7]) was 4%; in assay [3] (setting [8]) it was 27%; in assay [3] (at 50.0 µM) it was 44.5%; in assay [4] (setting [7]), -2%; in assay [4] (setting [8]), 7%; in assay [4] (at 50.0 µM), 25.1%. In addition, the growth inhibition in assay [5] (setting [7]) was -1%; in assay [5] (setting [8]) it was 13%; in assay [5] (at 50.0 µM), 14.9%; in assay [6] (setting [7]) it was 0%; in assay [6] (setting [8]), 49%; in assay [6] (at 50.0 µM), 10.8%.
Consider `Cc1cc(SCC(=O)c2ccc(Cl)cc2)cc(C)[o+]1`, for which the growth inhibition in assay [1] (setting [7]) is -3%; in assay [1] (setting [8]), 90% (active); in assay [1] (at 50.0 µM) it was 95.8% (active); in assay [2] (setting [7]), -1%; in assay [2] (setting [8]) it was 90% (active); in assay [2] (at 50.0 µM), 95.5% (active). The growth inhibition was -2% in assay [3] (setting [7]); 93% (active) in assay [3] (setting [8]); 96.4% (active) in assay [3] (at 50.0 µM); -13% in assay [4] (setting [7]); 73% (active) in assay [4] (setting [8]); 88.7% (active) in assay [4] (at 50.0 µM). The growth inhibition in assay [5] (setting [7]) is -2%; in assay [5] (setting [8]) it was 87% (active); in assay [5] (at 50.0 µM) it was 96.3% (active); in assay [6] (setting [7]) it was -9%; in assay [6] (setting [8]) it was 78% (active); in assay [6] (at 50.0 µM), 92.3% (active).
On to `O=C1C(Br)CCC1(c1ccccc1)c1ccccc1` (stereo not given), for which the growth inhibition in assay [1] (setting [7]) is 5%; in assay [1] (setting [8]), 91% (active); in assay [1] (at 50.0 µM), 97% (active); in assay [2] (setting [7]), 6%; in assay [2] (setting [8]) it was 93% (active); in assay [2] (at 50.0 µM), 97.2% (active). For the same compound, the growth inhibition is 4% in assay [3] (setting [7]); 97% (active) in assay [3] (setting [8]); 98% (active) in assay [3] (at 50.0 µM); 4% in assay [4] (setting [7]); 78% (active) in assay [4] (setting [8]); 78.8% (active) in assay [4] (at 50.0 µM). In addition, the growth inhibition in assay [5] (setting [7]) is -10%; in assay [5] (setting [8]), 94% (active); in assay [5] (at 50.0 µM), 95.7% (active); in assay [6] (setting [7]), 3%; in assay [6] (setting [8]) it was 96% (active); in assay [6] (at 50.0 µM), 98.2% (active).
With `CCCCOC(=O)c1n[nH]c(C)c1N=NN(C)C`, the growth inhibition was 43% in assay [1] (setting [7]); 99% (active) in assay [1] (setting [8]); 99% (active) in assay [1] (at 50.0 µM); 96% (active) in assay [2] (setting [7]); 99% (active) in assay [2] (setting [8]); 99% (active) in assay [2] (at 50.0 µM). For the same compound, the growth inhibition in assay [3] (setting [7]) is 95% (active); in assay [3] (setting [8]), 99% (active); in assay [3] (at 50.0 µM), 99.2% (active); in assay [4] (setting [7]), 95% (active); in assay [4] (setting [8]), 99% (active); in assay [4] (at 50.0 µM) it was 99.4% (active). Besides, the growth inhibition was 84% (active) in assay [5] (setting [7]); 99% (active) in assay [5] (setting [8]); 99.2% (active) in assay [5] (at 50.0 µM); 80% (active) in assay [6] (setting [7]); 99% (active) in assay [6] (setting [8]); 99.2% (active) in assay [6] (at 50.0 µM).
Turning to `CC(O)(c1ccccc1)c1ccccc1S(=O)(=O)Nc1ccccc1` (stereo not given), the growth inhibition in assay [1] (setting [7]) is -7%; in assay [1] (setting [8]), 99% (active); in assay [1] (at 50.0 µM) it was 99.2% (active); in assay [2] (setting [7]), 6%; in assay [2] (setting [8]), 91% (active); in assay [2] (at 50.0 µM) it was 98.8% (active). In addition, the growth inhibition was -4% in assay [3] (setting [7]); 99% (active) in assay [3] (setting [8]); 98.5% (active) in assay [3] (at 50.0 µM); 12% in assay [4] (setting [7]); 33% in assay [4] (setting [8]); 98.5% (active) in assay [4] (at 50.0 µM). The growth inhibition in assay [5] (setting [7]) is -5%; in assay [5] (setting [8]) it was 46%; in assay [5] (at 50.0 µM) it was 98.9% (active); in assay [6] (setting [7]), -2%; in assay [6] (setting [8]) it was 98% (active); in assay [6] (at 50.0 µM), 98.4% (active).
Consider `COC1=CC(=O)c2ncccc2C1=O`, for which the growth inhibition was 13% in assay [1] (setting [7]); 92% (active) in assay [1] (setting [8]); 91.8% (active) in assay [1] (at 50.0 µM); 6% in assay [2] (setting [7]); 83% (active) in assay [2] (setting [8]); 78.5% (active) in assay [2] (at 50.0 µM). The growth inhibition in assay [3] (setting [7]) is 8%; in assay [3] (setting [8]) it was 81% (active); in assay [3] (at 50.0 µM) it was 84.8% (active); in assay [4] (setting [7]) it was -3%; in assay [4] (setting [8]) it was 93% (active); in assay [4] (at 50.0 µM), 89.2% (active). For the same compound, the growth inhibition is 2% in assay [5] (setting [7]); 81% (active) in assay [5] (setting [8]); 46.6% in assay [5] (at 50.0 µM); 9% in assay [6] (setting [7]); 93% (active) in assay [6] (setting [8]); 95.1% (active) in assay [6] (at 50.0 µM).
Regarding `Nc1ncnc2c1c(-c1ccccc1)cn2-c1ccc(I)cc1`, the growth inhibition in assay [1] (setting [7]) was 54%; in assay [1] (setting [8]), -2%; in assay [1] (at 50.0 µM) it was 33.4%; in assay [2] (setting [7]) it was 23%; in assay [2] (setting [8]), 0%; in assay [2] (at 50.0 µM), 75.2% (active). In addition, the growth inhibition is 65% in assay [3] (setting [7]); -3% in assay [3] (setting [8]); 41.1% in assay [3] (at 50.0 µM); 24% in assay [4] (setting [7]); -2% in assay [4] (setting [8]); 94.2% (active) in assay [4] (at 50.0 µM). In addition, the growth inhibition in assay [5] (setting [7]) was 32%; in assay [5] (setting [8]) it was 0%; in assay [5] (at 50.0 µM) it was 97.3% (active); in assay [6] (setting [7]), 26%; in assay [6] (setting [8]), -2%; in assay [6] (at 50.0 µM), 47.9%.
Turning to `O=C(O)CC1c2ccccc2-c2ccccc21`, the growth inhibition in assay [1] (setting [7]) is -5%; in assay [1] (setting [8]), 36%; in assay [1] (at 50.0 µM) it was 87.7% (active); in assay [2] (setting [7]), -24%; in assay [2] (setting [8]) it was 24%; in assay [2] (at 50.0 µM), 64.5%. Besides, the growth inhibition in assay [3] (setting [7]) is -4%; in assay [3] (setting [8]), 31%; in assay [3] (at 50.0 µM) it was 78.7% (active); in assay [4] (setting [7]), -3%; in assay [4] (setting [8]) it was 54%; in assay [4] (at 50.0 µM) it was 43.9%. Besides, the growth inhibition in assay [5] (setting [7]) was -6%; in assay [5] (setting [8]), 82% (active); in assay [5] (at 50.0 µM) it was 82.8% (active); in assay [6] (setting [7]), -7%; in assay [6] (setting [8]), 67%; in assay [6] (at 50.0 µM), 79.3% (active).
`CCN1C(/C=C/c2ccc(O)c3ncccc23)CCC2CC(C)CCC21` (stereo not given): the growth inhibition in assay [1] (setting [7]) was 20%; in assay [1] (setting [8]), 94% (active); in assay [1] (at 50.0 µM) it was 95.3% (active); in assay [2] (setting [7]) it was 12%; in assay [2] (setting [8]), 97% (active); in assay [2] (at 50.0 µM), 95.5% (active). Besides, the growth inhibition in assay [3] (setting [7]) was 62%; in assay [3] (setting [8]) it was 96% (active); in assay [3] (at 50.0 µM) it was 95.5% (active); in assay [4] (setting [7]), 10%; in assay [4] (setting [8]), 90% (active); in assay [4] (at 50.0 µM) it was 88.9% (active). Moreover, the growth inhibition is 30% in assay [5] (setting [7]); 94% (active) in assay [5] (setting [8]); 94% (active) in assay [5] (at 50.0 µM); 41% in assay [6] (setting [7]); 94% (active) in assay [6] (setting [8]); 94.3% (active) in assay [6] (at 50.0 µM).

These data come from PubChem BioAssay (NCI).
